In one assay the test system is HCC1937. Description: relative cell viability, compound + RSL3, vs DMSO (fraction of DMSO control); higher = less growth inhibition. As to conditions: 72 h.
In another assay the test system is MDA-MB-231. Described as above. As to conditions: 72 h.

Where a name gives a salt, the structure may show the parent alone.
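Also: breast cancer cell viability read out with the CCK-8 kit after co-treatment of each compound with the ferroptosis inducer RSL3.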

Consider `O=C(O)C(=O)Nc1sc2c(c1C(=O)O)CCNC2` + COC(=O)c1ccc([C@H]2c3[nH]c4ccccc4c3C[C@H](C(=O)OC)N2C(=O)CCl)cc1 [RSL3], for which the values for the relative cell viability with HCC1937 and in the assay with MDA-MB-231 were 0.541 and 0.648, respectively.
Take `O=C(NCCS(=O)(=O)c1ccc(C(F)(F)F)cn1)c1ccc(Cl)cc1` + COC(=O)c1ccc([C@H]2c3[nH]c4ccccc4c3C[C@H](C(=O)OC)N2C(=O)CCl)cc1 [RSL3]: the relative cell viability in the assay on HCC1937 was 0.362; in the assay on MDA-MB-231 it was 0.525.
Taken in the same sequence, the figures for `CCc1ccc(N(CC(C)C)S(=O)(=O)c2ccc(OCC3CCOCC3)c(CO)c2)cc1` + COC(=O)c1ccc([C@H]2c3[nH]c4ccccc4c3C[C@H](C(=O)OC)N2C(=O)CCl)cc1 [RSL3] were 0.53 and 0.581.
The corresponding values for `CNC(=O)c1cccc(NC(=O)N2CCC(Oc3ccccc3Cl)CC2)c1` + COC(=O)c1ccc([C@H]2c3[nH]c4ccccc4c3C[C@H](C(=O)OC)N2C(=O)CCl)cc1 [RSL3] are 0.895 and 0.683.
On to `CC[C@H](C)C(=O)O[C@H]1CCC=C2C=C[C@H](C)[C@H](CC[C@@H]3C[C@@H](O)CC(=O)O3)[C@H]21` [Mevastatin] + COC(=O)c1ccc([C@H]2c3[nH]c4ccccc4c3C[C@H](C(=O)OC)N2C(=O)CCl)cc1 [RSL3], for which the relative cell viability was 0.707 in the assay with HCC1937 and 0.369 in the assay with MDA-MB-231.
For `COc1cc([C@@H]2Oc3c(O)cc([C@H]4Oc5cc(O)cc(O)c5C(=O)[C@@H]4O)cc3[C@H]2CO)ccc1O` [Silychristin] + COC(=O)c1ccc([C@H]2c3[nH]c4ccccc4c3C[C@H](C(=O)OC)N2C(=O)CCl)cc1 [RSL3], the relative cell viability came out at 0.567 with HCC1937 and 0.66 in the assay on MDA-MB-231.
For `CN(C)C(=N)NC(=N)N` [Metformin] + COC(=O)c1ccc([C@H]2c3[nH]c4ccccc4c3C[C@H](C(=O)OC)N2C(=O)CCl)cc1 [RSL3], the relative cell viability in the assay on HCC1937 turned out to be 0.335; in the assay on MDA-MB-231, 0.542.
Consider `O=C(c1ccc(NS(=O)(=O)c2cccc3cccnc23)cc1)N1CCN(CC2CC2)CC1` [Mitapivat] + COC(=O)c1ccc([C@H]2c3[nH]c4ccccc4c3C[C@H](C(=O)OC)N2C(=O)CCl)cc1 [RSL3], for which the figures for the relative cell viability in the assay on HCC1937 and in the assay on MDA-MB-231 were 0.558 and 0.654, respectively.
The corresponding values for `O=C(O)C(O)Cc1ccc(O)c(O)c1` (configuration not stated) [Sodium Danshensu] + COC(=O)c1ccc([C@H]2c3[nH]c4ccccc4c3C[C@H](C(=O)OC)N2C(=O)CCl)cc1 [RSL3] are 0.631 and 0.545.
Consider `COP(=O)(OC)OC(c1ccc(Cl)cc1)P(=O)(OC)OC` (configuration not stated) [Mifobate] + COC(=O)c1ccc([C@H]2c3[nH]c4ccccc4c3C[C@H](C(=O)OC)N2C(=O)CCl)cc1 [RSL3], for which the relative cell viability came out at 0.632 with HCC1937 and 0.669 with MDA-MB-231.
As for `Nc1cccc(S(=O)(=O)N2CCCN(S(=O)(=O)c3ccc4c(c3)OCCO4)CC2)c1` + COC(=O)c1ccc([C@H]2c3[nH]c4ccccc4c3C[C@H](C(=O)OC)N2C(=O)CCl)cc1 [RSL3], the relative cell viability with HCC1937 stood at 0.382; with MDA-MB-231 it was 0.632.
The corresponding values for `COc1ccc([C@@H]2OC[C@H]3[C@@H]2CO[C@@H]3c2ccc(O[C@@H]3O[C@H](CO)[C@@H](O)[C@H](O)[C@H]3O)c(OC)c2)cc1OC` [Forsythin] + COC(=O)c1ccc([C@H]2c3[nH]c4ccccc4c3C[C@H](C(=O)OC)N2C(=O)CCl)cc1 [RSL3] are 0.731 and 0.664.
Regarding `Cc1nc2c([nH]1)c(=O)n(C)c(=O)n2Cc1ccco1` [Furafylline] + COC(=O)c1ccc([C@H]2c3[nH]c4ccccc4c3C[C@H](C(=O)OC)N2C(=O)CCl)cc1 [RSL3], the relative cell viability in the assay with HCC1937 worked out at 0.399; in the assay with MDA-MB-231 it was 0.596.
Consider `CN1CCN(C(=O)C2C(C(=O)O)[C@H]3CC[C@@H]2O3)CC1` (some centres not stated) + COC(=O)c1ccc([C@H]2c3[nH]c4ccccc4c3C[C@H](C(=O)OC)N2C(=O)CCl)cc1 [RSL3], for which the relative cell viability came out at 0.313 in the assay on HCC1937 and 0.367 in the assay on MDA-MB-231.
Taken in the same sequence, the figures for `COc1cc(F)c(C(C)C)cc1-c1ccc(C(F)(F)F)cc1CN1C(=O)O[C@H](c2cc(C(F)(F)F)cc(C(F)(F)F)c2)[C@@H]1C` [Anacetrapib] + COC(=O)c1ccc([C@H]2c3[nH]c4ccccc4c3C[C@H](C(=O)OC)N2C(=O)CCl)cc1 [RSL3] were 0.622 and 0.497.
Consider `CC1(C)C[C@H]2C3=CC[C@@H]4[C@@]5(C)CC[C@H](O)[C@@](C)(CO)[C@@H]5CC[C@@]4(C)[C@]3(C)C[C@H](O)[C@@]2(CO)[C@@H](O)[C@@H]1O` [Gymnemagenin] + COC(=O)c1ccc([C@H]2c3[nH]c4ccccc4c3C[C@H](C(=O)OC)N2C(=O)CCl)cc1 [RSL3], for which the values for the relative cell viability in the assay with HCC1937 and in the assay on MDA-MB-231 were 0.571 and 0.657, respectively.
Turning to `CC(C)(CCCCCC(O)CCCCCC(C)(C)C(=O)O)C(=O)O` + COC(=O)c1ccc([C@H]2c3[nH]c4ccccc4c3C[C@H](C(=O)OC)N2C(=O)CCl)cc1 [RSL3], the relative cell viability with HCC1937 was 0.288; in the assay on MDA-MB-231, 0.337.
Consider `C[C@@H]1O[C@@H](O[C@H]2[C@H](Oc3cc(O)c4c(c3)O[C@H](c3ccc(O)cc3)CC4=O)O[C@H](CO)[C@@H](O)[C@@H]2O)[C@H](O)[C@H](O)[C@H]1O` [Naringin] + COC(=O)c1ccc([C@H]2c3[nH]c4ccccc4c3C[C@H](C(=O)OC)N2C(=O)CCl)cc1 [RSL3], for which the relative cell viability was found to be 0.949 with HCC1937 and 0.658 in the assay on MDA-MB-231.
Consider `C[C@@H](Nc1nc(N[C@H](C)C(F)(F)F)nc(-c2cccc(Cl)n2)n1)C(F)(F)F` [Vorasidenib] + COC(=O)c1ccc([C@H]2c3[nH]c4ccccc4c3C[C@H](C(=O)OC)N2C(=O)CCl)cc1 [RSL3], for which the relative cell viability in the assay on HCC1937 was 0.409; in the assay on MDA-MB-231, 0.595.
Consider `CCCc1cc(-c2nc(-c3ccc(C)cc3)cs2)ccn1` [Fatostatin] + COC(=O)c1ccc([C@H]2c3[nH]c4ccccc4c3C[C@H](C(=O)OC)N2C(=O)CCl)cc1 [RSL3], for which the results for the relative cell viability in the assay with HCC1937 and in the assay on MDA-MB-231 were 0.269 and 0.715, respectively.
The corresponding values for `CCCCCCCCCCCC1=C(O)C(=O)C=C(O)C1=O` [Embelin] + COC(=O)c1ccc([C@H]2c3[nH]c4ccccc4c3C[C@H](C(=O)OC)N2C(=O)CCl)cc1 [RSL3] are 0.458 and 0.471.
With `COC(=O)/C=C/c1cccc(N(Cc2ccc(-c3ccc(N(C)C)cc3)cc2)C(=O)C2CCCCC2)c1` [Fexaramine] + COC(=O)c1ccc([C@H]2c3[nH]c4ccccc4c3C[C@H](C(=O)OC)N2C(=O)CCl)cc1 [RSL3], the relative cell viability in the assay on HCC1937 came out at 0.316; with MDA-MB-231, 0.601.
For `CC(=O)Oc1cc(C(F)(F)F)ccc1C(=O)O` [Triflusal] + COC(=O)c1ccc([C@H]2c3[nH]c4ccccc4c3C[C@H](C(=O)OC)N2C(=O)CCl)cc1 [RSL3], the relative cell viability is 0.717 with HCC1937 and 0.492 in the assay with MDA-MB-231.
On to `Cc1nc2ccc(NCc3cccc(C(F)(F)F)c3)cc2n(CCNC(=O)CO)c1=O` + COC(=O)c1ccc([C@H]2c3[nH]c4ccccc4c3C[C@H](C(=O)OC)N2C(=O)CCl)cc1 [RSL3], for which the relative cell viability came to 0.354 with HCC1937 and 0.567 in the assay with MDA-MB-231.
As to `Fc1ccc(-c2c3cccc(C(F)(F)F)c3nn2Cc2ccc(F)cc2Cl)cc1` + COC(=O)c1ccc([C@H]2c3[nH]c4ccccc4c3C[C@H](C(=O)OC)N2C(=O)CCl)cc1 [RSL3], the relative cell viability with HCC1937 came out at 0.756; in the assay with MDA-MB-231 it was 0.578.
Take `O=C(Nc1cnccc1Cl)N1CCN(Cc2ccc3c(c2)OC(F)(F)O3)CC1` + COC(=O)c1ccc([C@H]2c3[nH]c4ccccc4c3C[C@H](C(=O)OC)N2C(=O)CCl)cc1 [RSL3]: the relative cell viability was determined as 0.338 in the assay on HCC1937 and 0.568 in the assay with MDA-MB-231.
Taken in the same sequence, the figures for `CC(C)(Oc1ccc(Cl)cc1)C(=O)O` [Clofibric acid] + COC(=O)c1ccc([C@H]2c3[nH]c4ccccc4c3C[C@H](C(=O)OC)N2C(=O)CCl)cc1 [RSL3] were 0.956 and 0.603.
With `NC(N)=NN=Cc1cccc(Cl)c1Cl` [Raphin1] + COC(=O)c1ccc([C@H]2c3[nH]c4ccccc4c3C[C@H](C(=O)OC)N2C(=O)CCl)cc1 [RSL3], the relative cell viability came out at 0.289 with HCC1937 and 0.626 with MDA-MB-231.
As to `CCN(CC)CCCC(C)Nc1c2ccc(Cl)cc2nc2ccc(OC)cc12` (configuration not stated) [Quinacrine dihydrochloride] + COC(=O)c1ccc([C@H]2c3[nH]c4ccccc4c3C[C@H](C(=O)OC)N2C(=O)CCl)cc1 [RSL3], the figures for the relative cell viability in the assay on HCC1937 and in the assay on MDA-MB-231 were 0.301 and 0.283, respectively.
Turning to `CCCCCCCCCCCCC/C=C/[C@@H](O)[C@@H](N)CO` + COC(=O)c1ccc([C@H]2c3[nH]c4ccccc4c3C[C@H](C(=O)OC)N2C(=O)CCl)cc1 [RSL3], the relative cell viability with HCC1937 came to 0.0823; with MDA-MB-231 it was 0.167.
For the compound `CC(C)=CCC[C@](C)(O)[C@H]1CC[C@]2(C)[C@@H]1[C@H](O)C[C@@H]1[C@@]3(C)CC[C@H](O)C(C)(C)[C@@H]3[C@@H](O)C[C@]12C` [(20S)-Protopanaxatriol] + COC(=O)c1ccc([C@H]2c3[nH]c4ccccc4c3C[C@H](C(=O)OC)N2C(=O)CCl)cc1 [RSL3], the relative cell viability with HCC1937 was determined as 0.762; in the assay with MDA-MB-231, 0.672.
Regarding `CN(CCOc1ccc(CC2SC(=O)NC2=O)cc1)c1ccccn1` (configuration not stated) [Rosiglitazone maleate] + COC(=O)c1ccc([C@H]2c3[nH]c4ccccc4c3C[C@H](C(=O)OC)N2C(=O)CCl)cc1 [RSL3], the values for the relative cell viability in the assay with HCC1937 and with MDA-MB-231 were 0.758 and 0.516, respectively.
Taken in the same sequence, the figures for `COc1ccc(-n2c(SCCCN3C(=O)c4cccc5cccc(c45)C3=O)nnc2-c2ccncc2)cc1` + COC(=O)c1ccc([C@H]2c3[nH]c4ccccc4c3C[C@H](C(=O)OC)N2C(=O)CCl)cc1 [RSL3] were 0.324 and 0.56.
Take `OC[C@H]1O[C@@H](Oc2cc(O)cc(/C=C/c3ccc(O)cc3)c2)[C@H](O)[C@@H](O)[C@@H]1O` [Polydatin] + COC(=O)c1ccc([C@H]2c3[nH]c4ccccc4c3C[C@H](C(=O)OC)N2C(=O)CCl)cc1 [RSL3]: the relative cell viability in the assay with HCC1937 is 0.749; in the assay on MDA-MB-231, 0.608.
`CC(C)(C)NC(=O)[C@H]1CC[C@H]2[C@@H]3CC[C@H]4NC(=O)C=C[C@]4(C)[C@H]3CC[C@]12C` [Finasteride] + COC(=O)c1ccc([C@H]2c3[nH]c4ccccc4c3C[C@H](C(=O)OC)N2C(=O)CCl)cc1 [RSL3]: the relative cell viability with HCC1937 came out at 0.885; in the assay on MDA-MB-231, 0.645.
Take `CC(C)(O)c1ccccc1CC[C@@H](SCC1(CC(=O)O)CC1)c1cccc(/C=C/c2ccc3ccc(Cl)cc3n2)c1` [Montelukast] + COC(=O)c1ccc([C@H]2c3[nH]c4ccccc4c3C[C@H](C(=O)OC)N2C(=O)CCl)cc1 [RSL3]: the relative cell viability with HCC1937 was found to be 0.589; in the assay with MDA-MB-231 it was 0.484.

For the origin of these results see the supplement of paper PMC9492666.
